Assay [1] has as its target Nuclear receptor coactivator 3 (Homo sapiens) (UniProt Q9Y6Q9). The assay is described as follows: NCOA3 GAL4-fusion reporter inhibition – cell-based, luminescence, quadruplicate, confirmation (AID 588792;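 active means mean inhibition over 43.08%, the solvent-only control mean plus 3 SD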;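 further: 0% = DMSO treated cells and 100% = gossypol at 36 µM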). The settings on record: HEK293 GAL4-SRC3 luciferase reporter, at 3.6 µM, stronger effect = higher value. Background: Reporter assays use an easily measured gene product as a stand-in for the process of interest.

Assay [2] has as its system transactivating tegument protein VP16 (Human herpesvirus 1), Gal4-VP16 luciferase reporter. The assay is described as follows: repression of VP16-driven luciferase reporter – cell-based, luminescence, high throughput, counter-screen for SRC3 inhibitor project (AID 588794; in the data active means inhibition above about 30%). Conditions: mammalian cells, at 3.6 µM, stronger effect = higher value.
Assay [3] has as its target Nuclear receptor coactivator 1 (Homo sapiens) (UniProt Q15788). Put plainly: NCOA1 GAL4-fusion reporter inhibition – cell-based, luminescence, quadruplicate, confirmation (AID 588820;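 active means mean inhibition above 46.68%, the untreated control wells mean plus 3 SD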;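 further: 0% = DMSO wells and 100% = gossypol 36 µM treated wells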). The settings on record: HEK293 GAL4-SRC1 luciferase reporter, at 3.6 µM, stronger effect = higher value.
A short description of assay [4]: repression of VP16-driven luciferase reporter – cell-based, luminescence, high throughput, counter-screen for SRC1 inhibitor project (AID 588824). The settings on record: cell-based VP16 transactivation luciferase luminescence; at 3.6 µM; stronger effect = higher value.
Assay [5] can be described thus: StAR promoter reporter inhibitors, counter-screen for LRH-1 inverse agonist project, cell-based, luminescence, high throughput (AID 651611; in the data active means inhibition above about 28%). Conditions: StAR promoter luciferase reporter counterscreen, at 3.6 µM, stronger effect = higher value. A general note: Counterscreens check selectivity or assay interference.
Assay [6] concerns the target Nuclear receptor subfamily 5 group A member 2 (Homo sapiens) (UniProt O00482). The assay is described as follows: NR5A2 activity suppression in reporter cells – cell-based, luminescence, confirmation (AID 651613; in the data active means inhibition above about 42%;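 further: HEK293T cells co-transfected with LRH-1 and StAR promoter luciferase reporter; 0% = vehicle wells and 100% = parental cells lacking receptor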). Conditions: cell-based LRH-1 luciferase reporter, inverse agonism; at 3.6 µM; stronger effect = higher value.
Assay [7] concerns the target Steroidogenic factor 1 (Homo sapiens) (UniProt Q13285). The assay is described as follows: inverse agonism at SF1 nuclear receptor – cell-based, luminescence, high throughput, counter-screen for LRH-1 inverse agonist project (AID 651614; in the data active means inhibition above about 44%;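 further: cells cotransfected with StAR promoter reporter and SF1 expression vector; 0% = vehicle on cells with receptor and 100% = vehicle on cells lacking receptor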). Conditions: cell-based SF1 luciferase reporter, at 3.6 µM, stronger effect = higher value.
The nature of assay [8]: compounds suppressing VP16-driven luciferase signal – cell-based, luminescence, high throughput, counter-screen for LRH-1 inverse agonist project (AID 651615; in the data active means inhibition above about 33%). The settings on record: Gal4-VP16 luciferase reporter cells, at 3.6 µM, stronger effect = higher value.
The target in assay [9] is Photoreceptor-specific nuclear receptor (Homo sapiens) (UniProt Q9Y5X4). Put plainly: retest of NR2E3-NCOR disrupting agonists – cell-based, luminescence, CHO-S two-hybrid, confirmation (AID 624378;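 active means average inhibition above a cutoff equal to the mean inhibition of all tested compounds plus one SD, cut at about 70% in these data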;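 further: 0% = DMSO in NR2E3 cells and 100% = DMSO in cells lacking NR2E3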). The settings on record: CHO-S mammalian two-hybrid NR2E3-NCOR, luciferase luminescence; at 3.98 µM; stronger effect = higher value.
A short description of assay [10]: nonselective effects on VP16 transactivation – cell-based, luminescence, CHO-S, high throughput, counter-screen for NR2E3 agonist project, confirmation (AID 624379;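 active means mean inhibition above a cutoff equal to the average over all tested compounds plus one standard deviation, cut at about 70% in these data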;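 further: 0% = DMSO with VP16-transfected cells and 100% = DMSO with cells lacking VP16; higher means less reporter light so more repression of VP16 activity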). Conditions: CHO-S GAL4-VP16 luciferase reporter, at 3.98 µM, stronger effect = higher value.
Assay [11] concerns transactivating tegument protein VP16 (Human herpesvirus 1). Put plainly: compounds suppressing VP16-driven luciferase signal – cell-based, luminescence, single concentration, counter-screen for SRC2 inhibitor project (AID 652007; in the data active means inhibition above about 36%). The settings on record: cell-based VP16 transactivation luciferase reporter, at 8.9 µM, stronger effect = higher value.
The target of assay [12] is Nuclear receptor coactivator 2 (Homo sapiens) (UniProt Q15596). The assay is described as follows: inhibition of GAL4-SRC2 driven luciferase expression – cell-based, luminescence, HEK293, triplicate, confirmation (AID 652008;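 active means mean inhibition above 46.5%, the solvent-only control mean plus 3 SD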;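 further: 0% = DMSO-treated cells and 100% = Gossypol at 36 µM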). Conditions: HEK293 GAL4-SRC2 luciferase reporter, at 8.9 µM, stronger effect = higher value.
A short description of assay [13]: VP16-driven transactivation reporter suppression – cell-based, luminescence, HEK293, counter-screen for COUP-TFII antagonist project (AID 687007; in the data active means inhibition above about 13%). The settings on record: HEK293 Gal4-VP16 luciferase reporter, at 8.5 µM, stronger effect = higher value.
Assay [14] concerns the target COUP transcription factor 2 (Homo sapiens) (UniProt P24468). Put plainly: retest of COUP-TFII reporter suppressors – cell-based, luciferase reporter, HEK293, triplicate, confirmation (AID 687008;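 active means mean inhibition over three repeats above a set limit taken from the earlier primary screen, cut at about 38% in these data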;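 further: 100% = cells given the luciferase reporter alone without the COUP-TF2 vector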). The settings on record: HEK293 NGFI-A luciferase reporter, luminescence; at 8.5 µM; stronger effect = higher value.

Values without a mark were called inactive. This is one part of the list. Activity calls are given as the source filed them. Unless noted, no stated cut-off is given here; in the data, active means inhibition above about 25%; inactive means the rest.

Sequence of Nuclear receptor coactivator 3 (Homo sapiens) (Q9Y6Q9 whole entry, looked up, the tested form may be a part): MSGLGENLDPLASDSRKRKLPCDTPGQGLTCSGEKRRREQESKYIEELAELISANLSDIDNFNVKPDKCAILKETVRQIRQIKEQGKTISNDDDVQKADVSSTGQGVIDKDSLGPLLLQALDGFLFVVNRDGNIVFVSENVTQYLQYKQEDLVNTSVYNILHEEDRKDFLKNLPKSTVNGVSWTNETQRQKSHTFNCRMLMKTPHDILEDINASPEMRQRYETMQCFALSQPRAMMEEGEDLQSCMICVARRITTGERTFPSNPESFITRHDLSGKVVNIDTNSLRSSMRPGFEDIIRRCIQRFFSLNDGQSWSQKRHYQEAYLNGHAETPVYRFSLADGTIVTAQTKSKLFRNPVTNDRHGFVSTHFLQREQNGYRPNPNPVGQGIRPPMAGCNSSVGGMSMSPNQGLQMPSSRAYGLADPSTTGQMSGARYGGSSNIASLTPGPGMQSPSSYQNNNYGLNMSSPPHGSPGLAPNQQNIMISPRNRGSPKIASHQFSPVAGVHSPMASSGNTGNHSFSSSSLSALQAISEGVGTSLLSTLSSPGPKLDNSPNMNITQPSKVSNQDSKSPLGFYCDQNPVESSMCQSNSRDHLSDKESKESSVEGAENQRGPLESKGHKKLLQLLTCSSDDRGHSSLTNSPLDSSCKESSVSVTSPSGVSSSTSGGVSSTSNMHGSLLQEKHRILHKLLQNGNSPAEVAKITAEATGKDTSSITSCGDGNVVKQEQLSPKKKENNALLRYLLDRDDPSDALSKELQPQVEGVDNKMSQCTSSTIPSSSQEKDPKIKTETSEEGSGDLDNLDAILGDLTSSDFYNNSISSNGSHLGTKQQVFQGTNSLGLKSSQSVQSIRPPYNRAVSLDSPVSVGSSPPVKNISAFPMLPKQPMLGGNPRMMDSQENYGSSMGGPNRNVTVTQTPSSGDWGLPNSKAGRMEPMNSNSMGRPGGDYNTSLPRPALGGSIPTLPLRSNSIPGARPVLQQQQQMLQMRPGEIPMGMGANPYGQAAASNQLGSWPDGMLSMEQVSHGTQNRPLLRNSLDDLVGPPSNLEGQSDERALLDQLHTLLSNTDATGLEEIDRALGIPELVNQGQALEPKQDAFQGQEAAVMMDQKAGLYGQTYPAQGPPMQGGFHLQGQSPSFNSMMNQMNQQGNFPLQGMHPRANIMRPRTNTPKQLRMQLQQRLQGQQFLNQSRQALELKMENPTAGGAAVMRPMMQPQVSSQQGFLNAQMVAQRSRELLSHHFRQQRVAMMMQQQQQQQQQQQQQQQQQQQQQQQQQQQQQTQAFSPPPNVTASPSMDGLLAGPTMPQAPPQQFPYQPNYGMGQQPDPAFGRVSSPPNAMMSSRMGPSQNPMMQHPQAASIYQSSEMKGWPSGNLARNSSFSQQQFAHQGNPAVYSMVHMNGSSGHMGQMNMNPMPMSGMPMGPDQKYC
Sequence of Nuclear receptor subfamily 5 group A member 2 (Homo sapiens) (O00482 whole entry, looked up): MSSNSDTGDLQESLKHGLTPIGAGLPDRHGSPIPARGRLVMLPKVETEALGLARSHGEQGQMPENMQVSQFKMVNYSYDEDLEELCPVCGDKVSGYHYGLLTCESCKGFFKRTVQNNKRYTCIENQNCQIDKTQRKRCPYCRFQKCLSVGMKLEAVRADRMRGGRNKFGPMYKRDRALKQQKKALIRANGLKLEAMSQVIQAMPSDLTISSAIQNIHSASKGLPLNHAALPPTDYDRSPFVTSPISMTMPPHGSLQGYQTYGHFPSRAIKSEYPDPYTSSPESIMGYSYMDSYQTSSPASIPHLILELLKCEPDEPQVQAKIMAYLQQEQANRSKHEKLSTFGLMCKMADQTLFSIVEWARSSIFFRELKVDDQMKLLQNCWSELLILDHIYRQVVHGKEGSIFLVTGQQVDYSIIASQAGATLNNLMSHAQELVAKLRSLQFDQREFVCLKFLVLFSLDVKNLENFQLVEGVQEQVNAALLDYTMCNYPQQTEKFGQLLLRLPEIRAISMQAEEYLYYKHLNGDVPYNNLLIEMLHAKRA
Sequence of Steroidogenic factor 1 (Homo sapiens) (Q13285 whole entry, looked up, the tested form may be a part): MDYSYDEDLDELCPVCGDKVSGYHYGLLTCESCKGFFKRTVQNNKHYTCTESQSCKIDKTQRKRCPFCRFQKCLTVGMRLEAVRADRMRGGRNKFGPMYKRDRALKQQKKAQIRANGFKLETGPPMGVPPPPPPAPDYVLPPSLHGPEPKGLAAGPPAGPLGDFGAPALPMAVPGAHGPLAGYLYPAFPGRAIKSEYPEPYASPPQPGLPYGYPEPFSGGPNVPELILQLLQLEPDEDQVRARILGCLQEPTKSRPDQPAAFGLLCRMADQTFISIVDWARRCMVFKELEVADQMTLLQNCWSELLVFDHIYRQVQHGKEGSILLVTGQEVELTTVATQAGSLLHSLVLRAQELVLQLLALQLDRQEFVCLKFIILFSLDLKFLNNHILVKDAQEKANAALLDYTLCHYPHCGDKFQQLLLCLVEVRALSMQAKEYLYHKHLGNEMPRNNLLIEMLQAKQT
Sequence of Nuclear receptor coactivator 1 (Homo sapiens) (Q15788 whole entry, looked up, the tested form may be a part): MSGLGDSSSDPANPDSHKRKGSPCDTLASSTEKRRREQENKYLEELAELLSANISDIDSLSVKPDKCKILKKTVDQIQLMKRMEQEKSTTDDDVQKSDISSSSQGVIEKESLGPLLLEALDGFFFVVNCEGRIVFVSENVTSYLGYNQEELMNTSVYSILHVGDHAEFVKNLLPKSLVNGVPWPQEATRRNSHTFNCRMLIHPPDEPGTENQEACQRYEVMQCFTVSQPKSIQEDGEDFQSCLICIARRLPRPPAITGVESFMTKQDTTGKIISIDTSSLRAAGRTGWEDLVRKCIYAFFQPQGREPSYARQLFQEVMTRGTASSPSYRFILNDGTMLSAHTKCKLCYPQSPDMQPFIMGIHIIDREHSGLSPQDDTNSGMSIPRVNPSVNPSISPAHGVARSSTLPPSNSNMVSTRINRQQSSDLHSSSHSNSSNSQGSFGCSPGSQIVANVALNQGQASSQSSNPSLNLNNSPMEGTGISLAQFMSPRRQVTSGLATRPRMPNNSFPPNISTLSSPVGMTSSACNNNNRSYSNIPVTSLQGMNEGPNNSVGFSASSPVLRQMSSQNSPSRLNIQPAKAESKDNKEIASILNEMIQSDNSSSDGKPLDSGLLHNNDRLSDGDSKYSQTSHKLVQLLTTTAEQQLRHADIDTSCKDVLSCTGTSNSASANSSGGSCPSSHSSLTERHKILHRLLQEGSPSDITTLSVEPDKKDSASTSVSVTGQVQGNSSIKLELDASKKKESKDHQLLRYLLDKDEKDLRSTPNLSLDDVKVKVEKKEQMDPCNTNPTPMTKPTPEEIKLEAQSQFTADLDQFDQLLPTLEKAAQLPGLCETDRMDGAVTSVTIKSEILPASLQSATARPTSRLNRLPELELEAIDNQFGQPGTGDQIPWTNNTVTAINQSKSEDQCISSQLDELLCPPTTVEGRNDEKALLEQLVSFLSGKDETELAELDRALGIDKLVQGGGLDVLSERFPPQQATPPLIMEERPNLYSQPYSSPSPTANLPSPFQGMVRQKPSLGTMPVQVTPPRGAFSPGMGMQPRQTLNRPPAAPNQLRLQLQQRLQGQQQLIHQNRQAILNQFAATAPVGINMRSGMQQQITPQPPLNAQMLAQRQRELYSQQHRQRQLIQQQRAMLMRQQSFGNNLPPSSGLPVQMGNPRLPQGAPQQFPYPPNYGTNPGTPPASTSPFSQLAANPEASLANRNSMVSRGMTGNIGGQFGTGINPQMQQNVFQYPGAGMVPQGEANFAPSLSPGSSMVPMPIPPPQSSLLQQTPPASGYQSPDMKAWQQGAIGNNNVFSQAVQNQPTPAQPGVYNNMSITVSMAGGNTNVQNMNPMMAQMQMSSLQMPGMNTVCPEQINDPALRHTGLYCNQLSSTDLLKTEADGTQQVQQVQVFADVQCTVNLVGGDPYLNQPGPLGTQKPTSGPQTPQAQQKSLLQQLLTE
Sequence of Photoreceptor-specific nuclear receptor (Homo sapiens) (Q9Y5X4 whole entry, looked up): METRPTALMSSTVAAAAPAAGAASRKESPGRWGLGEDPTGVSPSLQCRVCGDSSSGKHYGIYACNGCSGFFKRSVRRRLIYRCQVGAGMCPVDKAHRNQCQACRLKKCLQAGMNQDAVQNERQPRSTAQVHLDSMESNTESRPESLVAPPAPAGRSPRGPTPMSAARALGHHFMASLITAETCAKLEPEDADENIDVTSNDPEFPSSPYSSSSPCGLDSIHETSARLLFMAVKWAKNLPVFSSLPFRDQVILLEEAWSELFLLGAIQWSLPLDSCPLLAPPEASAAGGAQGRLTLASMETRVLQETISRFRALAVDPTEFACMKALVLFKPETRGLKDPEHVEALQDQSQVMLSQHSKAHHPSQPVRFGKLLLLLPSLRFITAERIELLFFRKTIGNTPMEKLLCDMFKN
Sequence of COUP transcription factor 2 (Homo sapiens) (P24468 whole entry, looked up): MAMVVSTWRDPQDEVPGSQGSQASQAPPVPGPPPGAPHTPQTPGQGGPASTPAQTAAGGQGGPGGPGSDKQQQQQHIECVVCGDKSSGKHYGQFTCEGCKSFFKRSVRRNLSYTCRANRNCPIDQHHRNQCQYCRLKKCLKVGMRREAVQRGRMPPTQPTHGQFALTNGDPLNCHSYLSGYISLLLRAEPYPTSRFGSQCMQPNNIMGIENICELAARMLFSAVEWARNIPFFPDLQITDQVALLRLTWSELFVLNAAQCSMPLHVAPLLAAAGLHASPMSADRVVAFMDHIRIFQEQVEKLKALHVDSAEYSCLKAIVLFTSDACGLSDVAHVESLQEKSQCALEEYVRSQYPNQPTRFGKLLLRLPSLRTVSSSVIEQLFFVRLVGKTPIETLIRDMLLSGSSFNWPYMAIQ

A word on the inhibition: it is the relative decrease from the control value, in per cent. Consider `COC1CC2C=C(C)C=CC=CC(=O)NC(c3ccccc3)CC=CCCC(O)CC(=O)C2=C1O` (centres undefined), for which the inhibition in assay [1] was 75.1% (active); in [2] it was 84% (active); in assay [3], 29.9%; in assay [4] it was 84.7% (active); in assay [5] it was 81.7% (active); in assay [6] it was 107% (active). Further, the inhibition is 95.6% (active) in [7] and 89.8% (active) in assay [8].

For `CCC(C)(O)C(=O)OC1C(=O)OC2CC3C(C)=CC(=O)C(O)C3(C)C3C4(O)OCC23C1C(C)C4O` (centres undefined), the inhibition was 97.1% (active) in assay [1]; 96.7% (active) in [2]; 94.3% (active) in assay [3]; 96.4% (active) in [4]; 98.7% (active) in assay [9]; 86.9% (active) in assay [10]. The inhibition in [5] was 96.1% (active); in assay [6], 109% (active); in [7], 97.6% (active); in [8] it was 96.8% (active); in [11] it was 80.7% (active); in assay [12], 74.8% (active). Further, the figures for the inhibition in assay [13] and in [14] were 31.2% (active) and 90.8% (active), respectively.

`CCOc1ccc(-c2c(C)n(-c3ccc(OCC)cc3)c3[n+]2CCCCC3)cc1`: the inhibition is 96.3% (active) in assay [1], 89% (active) in assay [2], 74% (active) in [3] and 87.2% (active) in assay [4].

Turning to `O=c1[nH]c2ccccc2n1C1CCN(C(c2cccs2)c2nnnn2Cc2ccccc2)CC1` (centres undefined), the inhibition in assay [1] was 32.3%; in assay [2], 36.7% (active); in assay [3] it was 0.46%; in assay [4], 32.5% (active).

For the molecule `C[C@H]1O[C@@H](OC2CC[C@]3(C=O)[C@H]4CC[C@]5(C)[C@@H](C6=CC(=O)OC6)CC[C@]5(O)[C@@H]4CC[C@]3(O)C2)CC2OC(C)(C)OC21` (some centres undefined), the inhibition in [1] was 94.5% (active); in [2], 85.3% (active); in assay [3], 65.8% (active); in [4] it was 83.1% (active); in assay [5] it was 97.6% (active); in [6] it was 111% (active). Further, the inhibition in assay [7] is 99.5% (active); in assay [8] it was 93.3% (active).

As for `CC(=NCc1ccc(F)cc1)c1c(O)n(C)c(=O)n(C)c1=O`, the inhibition in [1] is 11%; in assay [2], 49.6% (active); in assay [3], 12.8%; in assay [4], 49.7% (active); in assay [5], 39.6% (active); in assay [6], 51.4% (active). The inhibition in assay [7] was 73% (active); in [8] it was 62.8% (active).

Take `O=[N+]([O-])c1ccc(N2CCOCC2)c2c1no[n+]2[O-]`: the inhibition in assay [1] was 82.4% (active); in assay [2], 62.9% (active); in assay [3], 23%; in [4], 62.2% (active); in assay [5] it was 94.1% (active); in assay [6] it was 101% (active). The inhibition was 92.6% (active) in assay [7] and 70.7% (active) in assay [8].

In the case of `O=c1[nH]c2ccccc2n1C1CCN(C(CCc2ccccc2)c2nnnn2Cc2ccccc2)CC1` (centres undefined), the inhibition in [1] is 34.6%; in [2] it was 40.3% (active); in assay [3], 12%; in assay [4], 36.7% (active).

On to `CN(C)c1ccc(C(=O)N/N=C/C23CC[C@@H](O)CC2(O)CC[C@@H]2[C@@H]3CCC3(C)C(C4=CC(=O)OC4)CCC23O)cc1` (some centres undefined), for which the inhibition is 1.62% in assay [1], 23.4% in assay [2], -57.9% in assay [3] and 7.1% in assay [4].

With `CC(C)[C@H]1C(=O)O[C@H](C(C)C)C(=O)N(C)[C@@H](C(C)C)C(=O)O[C@H](C(C)C)C(=O)N(C)[C@@H](C(C)C)C(=O)O[C@H](C(C)C)C(=O)N1C`, the inhibition in [1] was 75% (active); in [2], 86.1% (active); in assay [3], 59.5% (active); in [4] it was 84.9% (active).

Take `c1ccc(-c2cc(-c3ccccc3)[n+](-c3ccccc3)c(-c3ccccc3)c2)cc1`: the inhibition in assay [1] is 61.7% (active); in assay [2], 75.9% (active); in assay [3], 49.1% (active); in assay [4] it was 81.6% (active); in assay [5], 69.6% (active); in [6], 104% (active). The inhibition in assay [7] was 81.3% (active); in assay [8] it was 89.4% (active).

For `N#CC(C#N)=NNc1ccc(-n2ccc(C(F)(F)F)n2)cc1`, the inhibition in assay [1] is 49.1% (active); in assay [2], 52.6% (active); in assay [3], 40.7%; in assay [4], 56.3% (active).

As for `CCN1/C(=C/C=C/C2=[N+](CC)c3ccccc3C2(C)C)C(C)(C)c2ccccc21`, the inhibition in [1] is 97.1% (active); in [2], 87.3% (active); in assay [3], 51.5% (active); in [4], 87.5% (active); in assay [5], 86.7% (active); in assay [6], 110% (active). The inhibition in assay [7] was 96.1% (active); in assay [8], 96.7% (active).

For `CN1CCN(c2ccc([N+](=O)[O-])c3no[n+]([O-])c23)CC1`, the inhibition in assay [1] was 98.6% (active); in assay [2], 96.4% (active); in assay [3], 93.7% (active); in [4], 96% (active); in [5] it was 97% (active); in [6], 111% (active). For the same molecule, the inhibition was 98.9% (active) in assay [7] and 97.9% (active) in assay [8].

In the case of `O=c1[nH]c2ccccc2n1C1CCN(C(c2cc3ccccc3o2)c2nnnn2Cc2ccccc2)CC1` (centres undefined), the inhibition in [1] is 59.9% (active); in assay [2], 9.7%; in assay [3], -16%; in assay [4] it was 11.7%.

With `CC[n+]1c(-c2ccccc2)c2cc(N)ccc2c2ccc(N)cc21`, the inhibition was -43.8% in assay [1]; 52.4% (active) in assay [2]; 40.9% in [3]; 41.4% (active) in assay [4]; 68.7% (active) in [5]; 92.5% (active) in [6]. The inhibition in assay [7] is 77.7% (active); in assay [8] it was 84.8% (active).

Consider `Cc1ccccc1-[n+]1c(-c2ccccc2)cc(-c2ccccc2)cc1-c1ccccc1`, for which the inhibition in assay [1] is 69.8% (active); in assay [2] it was 86% (active); in assay [3], 71.6% (active); in assay [4] it was 84.6% (active); in [5], 83.2% (active); in [6], 109% (active). Moreover, the results for the inhibition in assay [7] and in assay [8] were 95.3% (active) and 94.7% (active), respectively.

The record behind these values is PubChem BioAssay.
